Laboratory results as given in PubChem BioAssay (NCATS).
Records with an inconclusive call do not appear. The source made the active and inactive calls. The call rests on the fitted dose curve; in most records, active means well fitted inhibition curve with a large enough effect; inconclusive means small, poorly fitted or top-dose-only effect; inactive means flat fitted curve, though single readings scatter.

How the values were obtained:
CRL-7250 = normal cell line; assay: Cytotoxic Profiling of Annotated Libraries Using Quantitative High-Throughput Screening (AID 1296008); conditions: Five cell lines viability, CellTiter-Glo ATP luminescence, 48-72 h; max response: stronger effect = lower value; on max response: on the % scale 0 is the no-effect control and ±100 the full control effect
Method in brief: (§1)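 Cells exposed to compounds for 48 or 72 hr at 37 degrees Celsius. Viability read as ATP-coupled luminescence with CellTiter-Glo after 10 min at room temperature.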

HEK293 = assay: as above; conditions: Five cell lines viability, CellTiter-Glo ATP luminescence, 48-72 h; max response: stronger effect = lower value
Method in brief: as §1

HaCat [1] = assay: as above; conditions: Five cell lines viability, CellTiter-Glo ATP luminescence, 48-72 h; max response: stronger effect = lower value
Method in brief: as §1

KB-3-1 = assay: as above; conditions: Five cell lines viability, CellTiter-Glo ATP luminescence, 48-72 h; max response: stronger effect = lower value
Method in brief: as §1

NIH3T3 = assay: as above; conditions: Five cell lines viability, CellTiter-Glo ATP luminescence, 48-72 h; max response: stronger effect = lower value
Method in brief: as §1

HACAT [2] = assay: qHTS assay to identify novel small-molecules to repurpose for Merkel cell carcinoma treatment (AID 1296009); conditions: MCC and control cell lines, CellTiter-Glo viability, 72 h; at 44.8 µM (top of the series) unless noted
Method in brief: (§2)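 Dose-response viability screen; 72 hr exposure at 37 degree celsius; CellTiter-Glo added, 10 min room temperature, luminescence read; RLUs scaled between no-cell and DMSO wells.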

HEK293T = assay: as above; conditions: MCC and control cell lines, CellTiter-Glo viability, 72 h; series mostly up to 44.8 µM
Method in brief: as §2
Further: nearly all actives have a fitted effect of over 60% in size.

O=C(/C=C/c1ccc(O)cc1)OCC1=CC2OC(=O)C3=CO[C@@H](O[C@@H]4O[C@H](CO)[C@@H](O)[C@H](O)[C@H]4O)[C@H]1[C@@H]32 (stereo partly specified)
inactive: max response (CRL-7250) -2.07% | outcome (HEK293) | outcome (HaCat [1]) | outcome (KB-3-1) | max response (NIH3T3) -2.28% | outcome (HACAT [2]) inactive [at 17.4 µM] | Potency (HEK293T)

CC(C)(O)c1ccc2c(c1)C(=O)CC1[C@](C)(CO)CCC[C@]21C (stereo partly specified)
inactive: max response (CRL-7250) -1.72% | outcome (HEK293) | outcome (HaCat [1]) | max response (KB-3-1) -6.05% | max response (NIH3T3) -3.87% | outcome (HACAT [2]) | Potency (HEK293T)

O=C(c1ccc(C#Cc2cccc(F)c2)cn1)N1CC2CC2C1 (stereo unspecified)
inactive: outcome (CRL-7250) | outcome (HEK293) | outcome (HaCat [1]) | outcome (KB-3-1) | max response (NIH3T3) 3.17% | outcome (HACAT [2]) | Potency (HEK293T)

O=C(O[C@H]1[C@@H]2C=CO[C@@H](O[C@@H]3O[C@H](CO)[C@@H](O)[C@H](O)[C@H]3O)[C@@H]2[C@@]2(CO)O[C@@H]12)c1ccc(O)cc1
inactive: max response (CRL-7250) 1.96% | outcome (HEK293) | outcome (HaCat [1]) | max response (KB-3-1) 3.57% | outcome (NIH3T3) | outcome (HACAT [2]) inactive [at 17.4 µM] | Potency (HEK293T)

CC1=CC2(O)/C=C/C(C)(O)CC(O)/C=C/C(=O)OC23C(=O)NC(CC(C)C)C3C1C (stereo unspecified)
inactive: max response (CRL-7250) -2.92% | outcome (HEK293) | outcome (HaCat [1]) | max response (KB-3-1) -3.67% | outcome (NIH3T3) | outcome (HACAT [2]) inactive [at 17.4 µM] | Potency (HEK293T)

CCOC(=O)c1c(C)nn(-c2cccc([N+](=O)[O-])c2)c1C
inactive: max response (CRL-7250) -7.75% | outcome (HEK293) | outcome (HaCat [1]) | max response (KB-3-1) 0.772% | max response (NIH3T3) 3.21% | outcome (HACAT [2]) | Potency (HEK293T)

CC1(CCC(=O)O)C(=O)C=CC23CC4CC(OC4(C)C2O)C13 (stereo unspecified)
inactive: max response (CRL-7250) 3.62% | outcome (HEK293) | outcome (HaCat [1]) | max response (KB-3-1) 2.02% | outcome (NIH3T3) | outcome (HACAT [2]) | Potency (HEK293T)

Cc1ncc([N+](=O)[O-])n1CC(O)CN1CCOCC1 (stereo unspecified)
inactive: outcome (CRL-7250) | outcome (HEK293) | outcome (HaCat [1]) | outcome (KB-3-1) | outcome (NIH3T3) | outcome (HACAT [2]) | Potency (HEK293T)

CC(C)c1cc2c(c(O)c1O[C@@H]1O[C@H](CO)[C@@H](O)[C@H](O)[C@H]1O)CC1(O)CCC(O)C(C)(C)C1CC2 (stereo partly specified)
inactive: outcome (CRL-7250) | outcome (HEK293) | outcome (HaCat [1]) | max response (KB-3-1) 2.46% | max response (NIH3T3) 0.487% | outcome (HACAT [2]) inactive [at 17.4 µM] | Potency (HEK293T)

NC(Cc1c[nH]c2ccccc12)C(=O)NC(CCC(=O)O)C(=O)O (stereo unspecified)
inactive: outcome (CRL-7250) | outcome (HEK293) | outcome (HaCat [1]) | max response (KB-3-1) 5.6% | max response (NIH3T3) 1.77% | outcome (HACAT [2]) | Potency (HEK293T)

COc1ccc(C(=O)O[C@H]2CC(C)=CC[C@@]3(C)[C@@H](OC(C)=O)C[C@@](O)(C(C)C)[C@H]23)cc1
inactive: max response (CRL-7250) -4.18% | outcome (HEK293) | outcome (HaCat [1]) | max response (KB-3-1) 7.38% | outcome (NIH3T3) | outcome (HACAT [2]) inactive [at 17.4 µM] | Potency (HEK293T)

CC/C=C\C[C@H]1C(=O)C=C[C@@H]1CCCCCCCC(=O)O
inactive: max response (CRL-7250) 4.76% | outcome (HEK293) | outcome (HaCat [1]) | max response (KB-3-1) -3.68% | outcome (NIH3T3) | outcome (HACAT [2]) | Potency (HEK293T)

CCS(=O)(=O)N1CCC([C@@H](C)n2c(C)c(C(=O)NCc3c(OC)cc(C)[nH]c3=O)c3ccccc32)CC1
inactive: outcome (CRL-7250) | outcome (HEK293) | outcome (HaCat [1]) | max response (KB-3-1) 9.76% | outcome (NIH3T3) | outcome (HACAT [2]) | Potency (HEK293T)

COc1cc(NC(=O)c2ccccn2)ccc1Cl
inactive: max response (CRL-7250) 4.88% | outcome (HEK293) | outcome (HaCat [1]) | max response (KB-3-1) -6.58% | outcome (NIH3T3) | outcome (HACAT [2]) | Potency (HEK293T)

CC(C)CNC(=O)/C=C/CCCCc1ccc2c(c1)OCO2
inactive: max response (CRL-7250) -4.34% | outcome (HEK293) | outcome (HaCat [1]) | max response (KB-3-1) 4.53% | max response (NIH3T3) -0.808% | outcome (HACAT [2]) | Potency (HEK293T)

CCC1CC2C(C)=CC3CCCCC3C2(C)C2(OC(=O)C(C)(O)OC2=O)O1 (stereo unspecified)
inactive: max response (CRL-7250) 0.081% | outcome (HEK293) | outcome (HaCat [1]) | outcome (KB-3-1) | max response (NIH3T3) 1.16% | outcome (HACAT [2]) | Potency (HEK293T)

C=C1CC/C=C(/CO)C(=O)C[C@@H]2[C@@H]1CC2(C)C
inactive: outcome (CRL-7250) | outcome (HEK293) | outcome (HaCat [1]) | max response (KB-3-1) 2.82% | max response (NIH3T3) 0.52% | outcome (HACAT [2]) | Potency (HEK293T)

CC(=O)c1c(C)cc(O)cc1O[C@@H]1O[C@H](CO)[C@@H](O)[C@H](O)[C@H]1O
inactive: max response (CRL-7250) -5.78% | outcome (HEK293) | outcome (HaCat [1]) | outcome (KB-3-1) | outcome (NIH3T3) | outcome (HACAT [2]) | Potency (HEK293T)
